# In the supplement of paper PMC6555819:
# Key:
# Test in all cases: PBM binding z-score (relative to random genomic background probes); higher = stronger binding; sequences stand for … in GC…GCGATTGACAGCGTAGAATGAAGG
# [1] = tested on: RARb homodimer (NR concentration 270 nM)
# In short: (§1)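 Custom Agilent 4×180K protein-binding microarrays carried double-stranded probes. Their 34-nt variable regions held direct-repeat seeds, single-nucleotide variants, half-site ablations and random human genomic background sequences. Arrays were incubated 1 h with ligand-free nuclear receptor dimers in PBS pH 7.4, 2% milk, 0.02% Triton X-100, 1 mM DTT, 0.2 mg/mL BSA and 0.4 mg/ml salmon testes DNA. Antibodies against each partner (one per run) detected binding, and scanned fluorescence was regression-normalized. Binding z-scores use random background probes as reference.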
# [2] = tested on: RARg:RXRa (NR concentration 270 nM, RXRa partner concentration 90 nM)
# In short: as §1
# [3] = tested on: RARg homodimer (NR concentration 270 nM)
# In short: as §1
# [4] = tested on: RXRa DBDmut IVT, anti-RXR (DBD mutation: RXRa K156A/R161A, NR concentration 90 nM)
# In short: as §1
# [5] = tested on: RXRa homodimer (NR concentration 180 nM)
# In short: as §1
# [6] = tested on: THRa homodimer (NR concentration 90 nM)
# In short: as §1
# [7] = tested on: VDR homodimer (NR concentration 270 nM)
# In short: as §1
# [8] = tested on: VDR:RXRa (NR concentration 270 nM, RXRa partner concentration 90 nM)
# In short: as §1
Sequence,PBM binding z-score [1],PBM binding z-score [2],PBM binding z-score [3],PBM binding z-score [4],PBM binding z-score [5],PBM binding z-score [6],PBM binding z-score [7],PBM binding z-score [8]
GGAACGAGGGCATTCGAGGTGATAGCATGGCGAT,1.3,1.4,1.47,2.66,1.07,0.517,1.77,–
GCATATAGGTCATACAAGGTGAAAGTCCGATTGT,3.94,5.1,4.65,1.98,4.8,1.62,1.23,–
CGTCCAAGGTCAAAGGTCAGTGGAGAGATGACGG,5.56,8.71,8.02,4.1,10.1,2.93,4.05,–
TTACCAAGGTGAGCTGAGGTCATTGATCCAACTC,3.91,3.65,3.31,0.946,4.03,4.43,4.32,–
CCTTACGGGTCACTCGAGGTTATAGCATCGGAGT,3.27,4.49,3.78,1.69,4.75,0.632,2.08,–
TATACATGGTCAAAGGCCAGAGTACGAATGTCGA,1.31,1.59,1.67,-0.652,1.39,-0.46,0.302,–
GCATATAGGTAATACAAGATGAAAGTCCGATTGT,-0.399,0.381,0.572,0.287,0.469,-0.636,-0.117,–
CAAACTAGGTCACTGAGGTCAAAGTCCGTGCGTA,5.53,6.59,7.09,3.56,6.35,5.12,7.63,–
CAAACTAGGTCACGTAAGGTCAAAGTCGAATGAC,5.56,7.3,7.46,2.68,6.84,5.19,4.03,–
GCTAGTTGGTCAGTAAAAGGTAACACACCGGTCG,1.31,0.845,0.741,0.148,0.462,0.175,0.0919,–
TAGCCTAGCTCAGATCGGGCCAGTATACGCTATA,-1.12,-0.862,-0.645,-1.11,-0.698,-0.99,-0.652,–
ACTAGTTGGTCAACTGAGGTCACACACAATTCGG,4.82,4.49,4.46,1.89,4.58,4.84,3.22,–
CTCGAAAGGTCGATTGAGGTGAGTATACGGATAA,2.68,3.71,3.34,1.66,3.46,0.93,0.553,–
CGTCAAAGTTCAATTAAGGTAACGTAAAGCACGC,3.89,5.26,5.98,4.4,3.67,2.51,3.71,3.98
GCGACTGGGGCAAAGCAGGTCACCATAAGGTTGG,3.27,2.56,2.37,-0.174,2.09,1.37,0.256,–
CAAACCAGGTCACCGGAAGGTCAAAGTCCGCATG,5.65,8.7,7.24,3.06,7.56,4.28,3.95,–
CCTAGCAGGCCAATCTGGATCACTCAAGGCTTGA,-0.439,-0.153,-0.148,0.159,-0.35,-0.7,-0.867,-0.611
GCATATAGGTTATACAAGGTGAAAGTCCGATTGT,1.57,1.7,1.41,0.657,1.79,1.27,0.435,1.57
CCTAGCAGGTCAATCTGGGTCACTCAAGGCTTGA,4.09,4.92,5.25,2.2,4.25,1.44,1.66,–
CTCGAAAGGTCGTTTGAGGTGAGTATACGGATAA,3.19,4.34,3.76,2.94,4.56,1.76,2.79,4.84
AATACAGGGTCATCCTAGGCCAGAGTACGCACAG,3.81,5.57,4.83,3.9,6.16,1.97,3.52,–
CAAACTAGGTCACGCAAGGTCAAAGTCGAATGAC,5.54,6.98,7.6,3.02,6.98,4.21,4.65,–
TAGCCTAGGCCATTCAGGGGCCAGTATAGAAAGC,0.802,0.999,0.71,-0.81,-0.0459,-0.688,-0.441,–
TCTGCTAGGTCAACGAAGGTCAGCTAATCTGCTA,5.28,5.51,6.42,1.14,4.18,1.69,1.38,–
CGAACTAGATCAGAACAGGACAGTGAAGGATGAT,0.0748,-0.355,0.431,0.063,0.00592,-0.243,-0.111,–
CGTCCAAGGTCAGCGAGGTCAGTGAATGCCGAGT,5.62,6.74,7.69,3.3,6.29,4.19,6.64,–
ATATGCAGGTTAGCTGGGGTCATTCAGACTAGGC,3.72,4.14,3.11,1.89,5.56,2.98,4.17,–
